In PubChem BioAssay (EPA / NIEHS) one finds AC50 and outcome data, which are given here for 40 compounds.

Activity calls are given as the source filed them. The calls were made as follows: active = hit-call score of the fitted dose curve at least 0.9, where 1 is the maximum; inactive = score below 0.9.

The nature of this test: BSK_SAg_PBMCCytotoxicity: PBMC Cytotoxicity Assessment in the BioMAP Diversity Plus: SAg Assay (AID 2283093).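 Also: fitted both ways against DMSO so a hit may be loss or gain of signal.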 The note with it: primary human HUVEC with PBMC. The protocol:
BSK_SAg is a cell-based, multiplexed-readout assay that uses umbilical vein endothelium and peripheral blood mononuclear cells, a human vascular primary cell co-culture, with measurements taken at 24 hours after chemical dosing in a 96-well plate.BSK_SAg_PBMCCytotoxicity is an assay component measured in the BSK_SAg assay. It measures Alamar blue related to cell death using Alamar Blue Reduction technology.Data from the assay component BSK_SAg_PBMCCytotoxicity was analyzed into 1 assay endpoint. This assay endpoint, BSK_SAg_PBMCCytotoxicity, was analyzed with bidirectional fitting relative to DMSO as the negative control and baseline of activity. Using a type of viability reporter, gain or loss-of-signal activity can be used to understand changes in the viability. Furthermore, this assay endpoint can be referred to as a secondary readout, because this assay has produced multiple assay endpoints where this one serves a viability function. To generalize the intended target to other relatable targets, this assay endpoint is annotated to the cell cycle intended target family, where the subfamily is cytotoxicity.
The levels of cell surface (or secreted, indicated by the prefix "s") biomarker endpoints were measured by ELISA. Overt cytotoxicity to cells in confluent adherent cultures (all systems other than the BT system) was assessed by measuring total protein levels using sulforhodamine B (SRB) staining in parallel cultures at the time of biomarker measurements, indicated as SRB endpoints. For proliferation assays for adherent cell types, individual cell types are cultured at sub-confluence and relative cell numbers quantified by SRB staining at time points optimized for each system (48 h: 3C and CASM3C systems; 72 h: BT and HDF3CGF systems; 96 h: SAg system). SRB was performed by staining cells with 0.1% SRB after fixation with 10% TCA and reading wells at 560 nm.Viability and proliferation of PBMC (T cells) was quantified by Alamar Blue reduction for the SAg and BT systems. For PBMC viability (referred to as PBMC Cytotoxicity within the assay endpoint names), cells were plated (75,000/well in a 96-well plate) and then chemical samples added for 1 h before addition of activators, SEB and TSST-1 (20 ng/mL final concentration each). Cells were incubated for 90 h. Then, Alamar Blue (20 uL/well) (Invitrogen, Cat DAL1100) was added for 6 h, and the plates were read with a fluorescence microplate reader at 546/580 nm (excitation/emission). For PBMC proliferation, cells were plated and activated as above but incubated for only 16 h prior to addition of Alamar Blue. Plates were read after 6 h.
For `CN(C)CCCN1c2ccccc2Sc2ccc(Cl)cc21`, the AC50 is 16.4 µM (active).
For `CN(C)C(=O)NC1(c2ccccc2)CCN(CC[C@@]2(c3ccc(F)c(F)c3)CN(C(=O)c3ccccc3)CCO2)CC1`, the outcome was inactive.
`Oc1ccc(O)cc1`: the AC50 is 12.8 µM (active).
For `N[C@@H](Cc1c[nH]c2ccccc12)C(=O)O`, the result was inactive.
Still for that read-out and setting: the value for `CS(=O)(=O)c1ccc([C@@H](C[C@H]2CCC(=O)C2)C(=O)Nc2cnccn2)cc1Cl` was “inactive”; that for `CCc1cc(C2=C(C(=O)O)N(c3ccccc3C(F)(F)F)S(=O)(=O)c3ccccc32)cc2c1OCO2` was “inactive”; that for `CC(=O)[C@@]1(O)CC[C@H]2[C@@H]3CCC4=CC(=O)CC[C@]4(C)[C@H]3CC[C@@]21C` was “inactive”.
On the same count and under the same terms, the value for `O=C1c2c(O)cccc2Cc2cccc(O)c21` was “inactive”.
The same measure, in the same setting: as for `O=C1O[C@H]([C@H](O)CO)C(O)=C1O`, the entry is “inactive”; as for `CC(=O)S[C@H](C(=O)N[C@H]1Cc2ccccc2[C@H]2CCC[C@@H](C(=O)O)N2C1=O)C(C)C`, “inactive”.
Take `O=Cc1ccccc1C=O`: the result was inactive.
The same measure, in the same setting: as for `O=[Si]=O`, the entry is “inactive”.
Consider `Nc1nc(Cl)nc2c1ncn2[C@H]1C[C@H](O)[C@@H](CO)O1`, for which the AC50 is 0.642 µM (active).
With `CCCCC(CC)CO` (stereo not given), the result was inactive.
The same measure, in the same setting: as for `CC1(C)C(=O)NC(=O)N1CO`, the entry is “inactive”; as for `O=C1OC(c2ccc(O)cc2)(c2ccc(O)cc2)c2ccccc21`, “inactive”; as for `CCCCC(CC)COC(=O)CCCCCCCC(=O)OCC(CC)CCCC` (stereo not given), “inactive”.
On the same count and under the same terms, as for `COC(=O)CCCC(=O)OC`, the entry is “inactive”.
On the same count and under the same terms, the value for `CCCCCCC(CCCCCCCCCCC(=O)OCC(COC(C)=O)OC(C)=O)OC(C)=O` (stereo not given) was “inactive”.
As for `O=C(Oc1ccccc1)c1cccc(C(=O)Oc2ccccc2)c1`, the result was inactive.
On the same count and under the same terms, as for `CCOCCOCCO`, the entry is “inactive”.
The same measure, in the same setting: the value for `Cc1occc(=O)c1O` was “inactive”.
The same measure, in the same setting: as for `CC(=O)OCC(COC(C)=O)OC(C)=O`, the entry is “inactive”; as for `CCCC(=O)O`, “inactive”; as for `C=CCc1ccc(OC)c(OC)c1`, “inactive”.
As to `CC(N)=O`, the outcome was inactive.
With `CC(C)c1cccc(C(C)C)c1`, the result was inactive.
Turning to `CCCCC(CC)COP(=O)(OCC(CC)CCCC)OCC(CC)CCCC` (stereo not given), the AC50 was 0.197 µM (active).
`c1ccc2occc2c1`: the outcome was inactive.
On the same count and under the same terms, as for `C#CC(O)C(CC)CCCC` (stereo not given), the entry is “inactive”; as for `CC(=O)O[C@]1(C(C)=O)CC[C@H]2[C@@H]3C=C(Cl)C4=CC(=O)[C@@H]5C[C@@H]5[C@]4(C)[C@H]3CC[C@@]21C`, “inactive”; as for `CC(=O)OC1CC(C)OC(C)O1` (stereo not given), “inactive”.
Still for that read-out and setting: the value for `CC(=O)CC(c1ccccc1)c1c(O)c2ccccc2oc1=O` (stereo not given) was “inactive”.
Same read-out and setting: the value for `CC1=C(C)S(=O)(=O)CCS1(=O)=O` was “inactive”; that for `CC(COCC(C)OC(=O)c1ccccc1)OC(=O)c1ccccc1` (stereo not given) was “inactive”.
Consider `Nc1nc(=S)c2[nH]cnc2[nH]1`, for which the result was inactive.
In the case of `Oc1ccccc1O`, the result was inactive.
The same measure, in the same setting: the value for `COc1ccc(C(=O)Nc2nc3ccccc3c(NCc3ccccc3)c2C#N)cc1` was “inactive”; that for `C/C=C/C=C/C(=O)O` was “inactive”.
As for `NC=O`, the outcome was inactive.
